For ten compounds, growth inhibition results are on record in PubChem BioAssay (NCI).

Test [1] can be described thus: NCI Yeast Anticancer Drug Screen. Data for the rad50 strain (AID 155).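 Further: 0% = growth of vehicle-only cultures of the same strain.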 Conditions: S. cerevisiae rad50 strain growth inhibition, active compounds read high. Summed up: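 Genetically altered yeast (DNA repair pathway); compound treatment; growth inhibition vs vehicle ctrl.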
A short description of test [2]: NCI Yeast Anticancer Drug Screen. Data for the mec2-1 strain (AID 157). Conditions: S. cerevisiae mec2-1 strain, active compounds read high. The method in brief: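 Compounds were applied to mec2-1 yeast cells. Their growth was then compared with that of vehicle-treated cultures to give growth inhibition.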
A short description of test [3]: NCI Yeast Anticancer Drug Screen. Data for the sgs1 mgt1 strain (AID 161).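 Further: 0% = growth of cultures given vehicle only.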 As to conditions: S. cerevisiae sgs1 mgt1 strain, active compounds read high. Summed up:
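Growth of a repair-deficient yeast mutant was monitored after compound treatment and expressed as inhibition relative to vehicle-treated cultures.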

Test [4] is described as follows: NCI Yeast Anticancer Drug Screen. Data for the cln2 rad14 strain (AID 165).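 Further: 0% = growth equal to vehicle treated cultures.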 Conditions: S. cerevisiae cln2 rad14 strain, active compounds read high. Summed up:
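Strain: cln2 rad14 yeast, altered in cell cycle control and DNA damage repair. Read-out: growth inhibition vs vehicle.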

The nature of test [5]: NCI Yeast Anticancer Drug Screen. Data for the bub3 strain (AID 167). Conditions: S. cerevisiae bub3 mutant strain, active compounds read high. The method in brief: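 Yeast carrying a defined mutation is treated with each compound, and growth is compared with that of vehicle-exposed cells to give inhibition.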
Test [6] can be described thus: NCI Yeast Anticancer Drug Screen. Data for the mlh1 rad18 strain (AID 175). Conditions: S. cerevisiae mlh1 rad18 strain growth inhibition, active compounds read high. Summed up:
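A repair-deficient yeast strain is exposed to test compound, and growth is scored relative to vehicle-treated controls.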

[7] abbreviates: at 5.0 µM (retest, dose inferred, filed as 0.5).
Where [8] appears, read: at 50.0 µM (retest, dose inferred, filed as 5.0).

About 79,000 compounds went through this panel and 15% of them were active in at least one assay; those are over-represented in the sample as a whole. Unmarked numbers belong to inactive results. Activity calls are given as the source filed them. No stated cut-off is given here; in the data, active means growth inhibition above about 70%; inactive means the rest.

For `C/C(=N\NC(=S)Nc1ccc(C(=O)O)cc1C)c1ccc2ccccc2n1`, the growth inhibition is 1% in test [1] (setting [7]); 55% in test [1] (setting [8]); 86.2% (active) in test [1] (at 50.0 µM); 20% in test [2] (setting [7]); 62% in test [2] (setting [8]); 97.8% (active) in test [2] (at 50.0 µM). Moreover, the growth inhibition is -3% in test [3] (setting [7]); 42% in test [3] (setting [8]); 81.6% (active) in test [3] (at 50.0 µM); 11% in test [4] (setting [7]); 30% in test [4] (setting [8]); 33% in test [4] (at 50.0 µM). The growth inhibition is 0% in test [5] (setting [7]); 45% in test [5] (setting [8]); 34% in test [5] (at 50.0 µM); -1% in test [6] (setting [7]); 49% in test [6] (setting [8]); 91.7% (active) in test [6] (at 50.0 µM).

For `N#CC1CCC(c2ccccc2)(c2ccccc2)C1=O` (stereo not given), the growth inhibition was 5% in test [1] (setting [7]); 99% (active) in test [1] (setting [8]); 94.6% (active) in test [1] (at 50.0 µM); 5% in test [2] (setting [7]); 99% (active) in test [2] (setting [8]); 99.7% (active) in test [2] (at 50.0 µM). Also, the growth inhibition was 4% in test [3] (setting [7]); 100% (active) in test [3] (setting [8]); 99.6% (active) in test [3] (at 50.0 µM); -2% in test [4] (setting [7]); 99% (active) in test [4] (setting [8]); 97.5% (active) in test [4] (at 50.0 µM). Besides, the growth inhibition in test [5] (setting [7]) was -4%; in test [5] (setting [8]) it was 98% (active); in test [5] (at 50.0 µM), 74.3% (active); in test [6] (setting [7]), -5%; in test [6] (setting [8]), 98% (active); in test [6] (at 50.0 µM), 99.5% (active).

Consider `COc1cc(C)cc(C(=O)OCc2ccccc2)c1C1=C(Cl)C(=O)C(Cl)=CC1=O`, for which the growth inhibition in test [1] (setting [7]) is 16%; in test [1] (setting [8]), 16%; in test [1] (at 50.0 µM), 85.5% (active); in test [2] (setting [7]), 12%; in test [2] (setting [8]), 12%; in test [2] (at 50.0 µM), 83.9% (active). Also, the growth inhibition in test [3] (setting [7]) was 5%; in test [3] (setting [8]) it was 5%; in test [3] (at 50.0 µM), 87.5% (active); in test [4] (setting [7]) it was 10%; in test [4] (setting [8]) it was 10%; in test [4] (at 50.0 µM) it was 82% (active). The growth inhibition in test [5] (setting [7]) was -16%; in test [5] (setting [8]), -16%; in test [5] (at 50.0 µM), 80.5% (active); in test [6] (setting [7]) it was 4%; in test [6] (setting [8]) it was 4%; in test [6] (at 50.0 µM) it was 74.5% (active).

On to `COC(=O)c1ccc(NN)cc1`, for which the growth inhibition was 12% in test [1] (setting [7]); 39% in test [1] (setting [8]); 65.8% in test [1] (at 50.0 µM); 4% in test [2] (setting [7]); 19% in test [2] (setting [8]); 61% in test [2] (at 50.0 µM). In addition, the growth inhibition in test [3] (setting [7]) is 3%; in test [3] (setting [8]), 17%; in test [3] (at 50.0 µM), 36.1%; in test [4] (setting [7]), 3%; in test [4] (setting [8]), 42%; in test [4] (at 50.0 µM) it was 46.1%. In addition, the growth inhibition was 3% in test [5] (setting [7]); 85% (active) in test [5] (setting [8]); 86% (active) in test [5] (at 50.0 µM); 4% in test [6] (setting [7]); 42% in test [6] (setting [8]); 40.9% in test [6] (at 50.0 µM).

Turning to `COC(=O)c1nc(Cl)nc(Cl)c1N`, the growth inhibition in test [1] (setting [7]) is 8%; in test [1] (setting [8]), 95% (active); in test [1] (at 50.0 µM), 96.7% (active); in test [2] (setting [7]), 14%; in test [2] (setting [8]) it was 95% (active); in test [2] (at 50.0 µM), 97.3% (active). The growth inhibition in test [3] (setting [7]) was 11%; in test [3] (setting [8]), 92% (active); in test [3] (at 50.0 µM), 98.2% (active); in test [4] (setting [7]) it was -3%; in test [4] (setting [8]), 92% (active); in test [4] (at 50.0 µM), 96% (active). Further, the growth inhibition in test [5] (setting [7]) is 7%; in test [5] (setting [8]), 95% (active); in test [5] (at 50.0 µM), 97.8% (active); in test [6] (setting [7]) it was 11%; in test [6] (setting [8]), 96% (active); in test [6] (at 50.0 µM) it was 98.2% (active).

With `COc1ccc2c(c1OC)OCC2C` (stereo not given), the growth inhibition was 3% in test [1] (setting [7]); 68% in test [1] (setting [8]); 86.5% (active) in test [1] (at 50.0 µM); 0% in test [2] (setting [7]); 38% in test [2] (setting [8]); 71% (active) in test [2] (at 50.0 µM). In addition, the growth inhibition in test [3] (setting [7]) is 1%; in test [3] (setting [8]) it was 56%; in test [3] (at 50.0 µM), 37.6%; in test [4] (setting [7]) it was -4%; in test [4] (setting [8]), 57%; in test [4] (at 50.0 µM) it was 57.4%. In addition, the growth inhibition in test [5] (setting [7]) was 2%; in test [5] (setting [8]), 71% (active); in test [5] (at 50.0 µM) it was 87.1% (active); in test [6] (setting [7]), -4%; in test [6] (setting [8]), 67%; in test [6] (at 50.0 µM), 43.2%.

For the compound `CC1OC(OC2C(Oc3c(-c4ccc(O)c(O)c4O)oc4cc(O)ccc4c3=O)OC(CO)C(O)C2O)C(O)C(O)C1O` (stereo not given), the growth inhibition is -4% in test [1] (setting [7]); -8% in test [1] (setting [8]); 22.9% in test [1] (at 50.0 µM); -5% in test [2] (setting [7]); 0% in test [2] (setting [8]); -5.3% in test [2] (at 50.0 µM). In addition, the growth inhibition in test [3] (setting [7]) was -5%; in test [3] (setting [8]), 1%; in test [3] (at 50.0 µM), -7.95%; in test [4] (setting [7]), 7%; in test [4] (setting [8]) it was 0%; in test [4] (at 50.0 µM) it was -8.85%. For the same compound, the growth inhibition in test [5] (setting [7]) was -1%; in test [5] (setting [8]), 0%; in test [5] (at 50.0 µM), 3.25%; in test [6] (setting [7]) it was -5%; in test [6] (setting [8]) it was -6%; in test [6] (at 50.0 µM) it was -10.7%.

For the compound `CC(c1ccc(OCc2ccccc2)cc1)c1cc2c(cc1OCCO)OCO2` (stereo not given), the growth inhibition in test [1] (setting [7]) is 3%; in test [1] (setting [8]) it was 46%; in test [1] (at 50.0 µM) it was 61.2%; in test [2] (setting [7]), -1%; in test [2] (setting [8]), 41%; in test [2] (at 50.0 µM) it was 76.2% (active). The growth inhibition in test [3] (setting [7]) is 9%; in test [3] (setting [8]), 57%; in test [3] (at 50.0 µM) it was 31.9%; in test [4] (setting [7]) it was -1%; in test [4] (setting [8]), 47%; in test [4] (at 50.0 µM), 43.5%. In addition, the growth inhibition in test [5] (setting [7]) was 6%; in test [5] (setting [8]), 58%; in test [5] (at 50.0 µM), 49.7%; in test [6] (setting [7]), 4%; in test [6] (setting [8]), 62%; in test [6] (at 50.0 µM) it was 43.2%.

In the case of `Cc1ccc(C)c2c3c([nH]c12)-c1ccccc1CC3`, the growth inhibition in test [1] (setting [7]) was 1%; in test [1] (setting [8]) it was 3%; in test [1] (at 50.0 µM), 98.5% (active); in test [2] (setting [7]), -3%; in test [2] (setting [8]), 2%; in test [2] (at 50.0 µM), 92.8% (active). Also, the growth inhibition in test [3] (setting [7]) is -4%; in test [3] (setting [8]) it was 10%; in test [3] (at 50.0 µM), 83.5% (active); in test [4] (setting [7]), -1%; in test [4] (setting [8]), 7%; in test [4] (at 50.0 µM), 80% (active). Moreover, the growth inhibition in test [5] (setting [7]) is 0%; in test [5] (setting [8]), 4%; in test [5] (at 50.0 µM) it was 96.7% (active); in test [6] (setting [7]), 6%; in test [6] (setting [8]) it was 9%; in test [6] (at 50.0 µM) it was 94.8% (active).

As for `O=S(=O)(CC(Br)Br)c1ccccc1`, the growth inhibition in test [1] (setting [7]) was 13%; in test [1] (setting [8]), 99% (active); in test [1] (at 50.0 µM) it was 99.5% (active); in test [2] (setting [7]) it was 18%; in test [2] (setting [8]), 100% (active); in test [2] (at 50.0 µM) it was 98.5% (active). Besides, the growth inhibition was 3% in test [3] (setting [7]); 99% (active) in test [3] (setting [8]); 41% in test [3] (at 50.0 µM); 7% in test [4] (setting [7]); 99% (active) in test [4] (setting [8]); 74.8% (active) in test [4] (at 50.0 µM). The growth inhibition is 34% in test [5] (setting [7]); 99% (active) in test [5] (setting [8]); 99.5% (active) in test [5] (at 50.0 µM); 11% in test [6] (setting [7]); 99% (active) in test [6] (setting [8]); 30.9% in test [6] (at 50.0 µM).
